This note sets out measurements from PubChem BioAssay AID1490 (National Center for Advancing Translational Sciences (NCATS), 2009).

Screen size: about 310,000 compounds; about 11,000 (3.5%) were called active. About 4% were inconclusive and are not listed. The list comes from a sample in which actives are over-represented; it also holds similar structures and randomly drawn compounds. Values without a mark were called inactive. Calls follow the shape of the dose curve; as a rule, active = well fitted inhibition curve with a large enough effect; inconclusive = small, poorly fitted or top-dose-only effect, or another doubt; inactive = no such curve, though single readings can be large or run the other way.
Potency is read from the fitted curve at half-maximal effect.

The assay addresses 4'-phosphopantetheinyl transferase ffp (Bacillus subtilis) (UniProt Q9F4F7). The experiment in a line: qHTS Assay for Inhibitors of Bacillus subtilis Sfp phosphopantetheinyl transferase (PPTase).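 Also: the enzyme is Sfp with the accession as filed and its product quenches rhodamine fluorescence.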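 As to largest response in the series, negative = inhibition: 0% = enzyme reaction without inhibitor and -100% = no enzyme wells.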 To be noted: Biochemical Sfp PPTase activity. In a few lines: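 Sfp 15 nM + cpd, 15 min RT; start w/ rhodamine-CoA 5 uM, BHQ-2-YbbR 12.5 uM (final); 50 mM Hepes pH 7.6, 10 mM MgCl2, 0.01% NP-40, 0.01% BSA; read 525/598 nm at 0 and 30 min.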
(Quantitative high-throughput screening tests each substance at several concentrations.)
Turning to `Cc1c(Cl)cccc1NC(=S)NCc1ccc2c(c1)OCO2`, the largest response in the series, negative = inhibition was 0.527%.
For `O=C(Nc1ccccc1Cl)O/N=C(/c1ccccc1)c1ccccn1`, the Potency was 79.4 µM (active).
`O=C(CN1CCN(c2ccc(O)cc2)CC1)Nc1ccc(-c2ccccc2)cc1`: the Potency is 44.7 µM (active).
For `O=C(c1n[nH]c2c1CCC2)N1CCCC(Nc2cccc(F)c2)C1` (configuration not stated), the largest response in the series, negative = inhibition was 4.84%.
For the molecule `CCOC(=O)C1=C(CN2CCCCCC2)NC(=O)NC1c1cccc([N+](=O)[O-])c1` (configuration not stated), the Potency was 89.1 µM (active).
With `CCC(=O)N(Cc1cc2cc(OC)ccc2[nH]c1=O)c1ccccc1C`, the largest response in the series, negative = inhibition is 6.41%.
Same read-out and setting: in the case of `CCN(CC)CCCNC(=O)CCn1nc(-c2ccc(Cl)cc2)ccc1=O` it was 13.6%; in that of `COc1ccc(/C=C/c2noc(-c3ccccc3OC(C)=O)n2)cc1`, -16%; in that of `O=C(NCc1ccccc1)C(c1cccnc1)N(C(=O)c1csnn1)c1ccc(F)cc1` (configuration not stated), 19.5%.
On the same count and under the same terms, in the case of `COc1ccccc1N1CCN(S(=O)(=O)CCNC(=O)c2ccc(OC(C)C)cc2)CC1` it was 3.56%.
`CCN1CCN(CCNC(=O)c2ccc(/C=C3/Sc4ccccc4N(Cc4cccc(C)c4)C3=O)cc2)CC1`: the Potency is 39.8 µM (active).
As for `O=C(NCCCn1ccnc1)C1CCCN(S(=O)(=O)c2cc(Cl)ccc2Cl)C1` (configuration not stated), the largest response in the series, negative = inhibition is 16.2%.
On the same count and under the same terms, next, `N#CCc1ccc(NC(=O)c2ccccc2C(=O)Nc2ccc(CC#N)cc2)cc1`: 5.96%; `Cc1ccc(-c2nn(-c3cccc(F)c3)cc2CNCCc2ccncc2)o1`: -5%.
Regarding `CCC(=O)Nc1ccc(-c2ccc(N3CCCCC3)nn2)cc1`, the largest response in the series, negative = inhibition is 14.4%.
On the same count and under the same terms, in the case of `CC1CCCCN1C(=O)Cn1c(=O)oc2cc(S(=O)(=O)N3CCCCC3)ccc21` (configuration not stated) it was 10.7%; in that of `CC1CCN(c2ccc([N+](=O)[O-])cc2C(N)=O)CC1`, 9.05%; in that of `COc1cccc(N(CC(=O)NC2CCCC2)C(=O)CCCC(=O)Nc2ccccn2)c1`, 7.32%.
Same read-out and setting: next, `Cc1ccc(Cc2cnc(NC(=O)/C(C#N)=C/c3ccc(-c4cccc([N+](=O)[O-])c4)o3)s2)cc1`: 3.34%.
As to `CCOc1ccc(OCC)c(-c2c(=O)n(OCc3ccc(Cl)cc3)c3ccccc3[n+]2[O-])c1`, the Potency is 100 µM (active).
`c1cnc(N2CCN(c3ccc4ccccc4n3)CC2)nc1`: the largest response in the series, negative = inhibition was -3.4%.
`O=C(c1ccc(S(=O)(=O)N2CCCC2)cc1)N1CCN(c2ccccc2F)CC1`: the largest response in the series, negative = inhibition was 11.7%.
Same read-out and setting: next, `COc1ccccc1C(=O)Nn1cnnc1`: 6.61%.
On the same count and under the same terms, next, `c1nc(COc2nsnc2N2CCOCC2)cs1`: 0.0907%; `CCCc1nc2c(c(=O)c3ccccc3n2C)c(=O)n1-c1cc(C)cc(C)c1`: -11.4%.
For the molecule `COC(=O)c1c(NC(=O)COc2ccc(Cl)cc2Cl)sc2c1CC(C)(C)NC2(C)C`, the largest response in the series, negative = inhibition was -6.17%.
On the same count and under the same terms, next, `CCc1nc(SCC(=O)NNC(=O)c2ccc(C)cc2)c2ccccc2n1`: 10%; `COc1ccc(CN2CCC(=O)c3ccccc3S2(=O)=O)cc1`: -5.49%.
Consider `O=C(Cc1cccs1)NCc1cccc(C(F)(F)F)c1`, for which the largest response in the series, negative = inhibition is 6.74%.
On to `Cc1cc(C)c(NC(=S)N2CCCC2C(=O)O)c(C)c1` (configuration not stated), for which the Potency was 35.5 µM (active).
As to `N#CC1=C(N)Oc2[nH]c(=S)[nH]c(=O)c2C12C(=O)Nc1ccccc12` (configuration not stated), the Potency was 39.8 µM (active).
Turning to `O=S(=O)(NCCc1ccc(Cl)cc1)c1cccs1`, the largest response in the series, negative = inhibition was 7.54%.
Same read-out and setting: next, `O=c1[nH]c2c(c(=O)n1Cc1ccccc1)CCC2`: 4.99%.
Still for that read-out and setting: in the case of `O=C(Nc1ccc(N2CCOCC2)c(Cl)c1)c1ccc(S(=O)(=O)N2CCOCC2)cc1` it was 10.6%; in that of `CCn1cc(C(=O)N[C@@H](C)C(=O)NCCO)c(=O)c2cc3c(cc21)OCO3`, 20.9%.
As for `COc1ccc(C)cc1NC(=O)NCCCCc1ccccc1`, the largest response in the series, negative = inhibition is -4.5%.
As to `O=C(CN1CCN(Cc2ccccc2)CC1)Nc1ccc(F)c(F)c1`, the Potency was 56.2 µM (active).
As to `COc1ccc(C(=O)CC(=O)C(=O)Nc2cc([N+](=O)[O-])ccc2OC)cc1`, the largest response in the series, negative = inhibition is 1.31%.
As for `COc1ccc(CNS(=O)(=O)c2cc(-c3cc(C)no3)ccc2C(C)C)cc1`, the largest response in the series, negative = inhibition is 7.48%.
Same read-out and setting: in the case of `Cc1ccc(C2CC(=O)NC(SCC(=O)OCc3ccccc3)=C2C#N)o1` (configuration not stated) it was -27.5%.
Same read-out and setting: in the case of `COc1cc(/C=C/C(=O)O)cc(S(=O)(=O)Nc2ccccc2C(=O)NCCc2ccccc2)c1OC` it was 13.6%; in that of `COC(=O)c1sc(=S)n(-c2ccc(Cl)cc2)c1C`, -2.12%; in that of `Cc1sc2nc(SCCO)n(-c3ccccc3)c(=O)c2c1C`, 27.7%.
As for `CC(C)(C)c1ccc(NC(=O)NCc2ccco2)cc1`, the largest response in the series, negative = inhibition was 8.16%.
As to `CN(C)c1cc(N)c2ccccc2n1` (tested in a mixture with another compound), the Potency was 56.2 µM (active).
With `O=C(N/N=C/c1ccoc1)c1ccc(Cl)cc1Cl`, the largest response in the series, negative = inhibition was 5.37%.
Same read-out and setting: in the case of `COc1cc2ccccc2cc1C(=O)Nc1nc(C)c(C(C)=O)s1` it was -2.33%.
